Test results taken from PubChem BioAssay AID1030 (National Center for Advancing Translational Sciences (NCATS), 2008).
The whole screen tested about 220,000 compounds, of which about 16,000 (7.3%) were called active. Entries that show only a call come without a potency. Roughly 25% stayed inconclusive and do not appear here. Calls follow the shape of the dose curve; as a rule, active = well fitted inhibition curve with a large enough effect (not every such curve was filed as active); inconclusive = small, poorly fitted or top-dose-only effect, or another doubt; inactive = no such curve, though single readings can be large or run the other way. For the sample, actives were picked, then their nearest neighbours and some compounds at random.

Biological target: Aldehyde dehydrogenase 1A1 (Homo sapiens) (UniProt P00352)
Sequence (P00352 whole entry, looked up): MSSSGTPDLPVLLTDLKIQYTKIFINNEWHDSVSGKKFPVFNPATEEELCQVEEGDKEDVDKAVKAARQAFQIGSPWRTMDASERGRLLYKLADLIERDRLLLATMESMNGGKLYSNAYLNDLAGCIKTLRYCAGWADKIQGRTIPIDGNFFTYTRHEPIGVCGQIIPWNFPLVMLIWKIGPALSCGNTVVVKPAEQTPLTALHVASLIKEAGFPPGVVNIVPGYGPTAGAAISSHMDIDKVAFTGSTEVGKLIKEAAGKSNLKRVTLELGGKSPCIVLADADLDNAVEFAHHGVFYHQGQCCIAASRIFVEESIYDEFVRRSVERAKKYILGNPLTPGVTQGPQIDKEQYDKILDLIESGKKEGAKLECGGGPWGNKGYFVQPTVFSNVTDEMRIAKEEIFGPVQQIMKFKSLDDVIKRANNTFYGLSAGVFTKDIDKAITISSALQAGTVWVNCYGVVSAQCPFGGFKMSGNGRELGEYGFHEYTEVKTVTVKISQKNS
Test: qHTS Assay for Inhibitors of Aldehyde Dehydrogenase 1 (ALDH1A1)
Conditions: Purified ALDH1A1, NADH fluorescence, propionaldehyde substrate; series mostly up to 75.3 µM
Potency is read from the fitted curve at half-maximal effect.

Structure (SMILES) | Potency
CCOC(=O)CNC(=O)CSc1nnc(-c2cccc(OC)c2)n1CC | inactive
O=C(N/C(=C\c1ccc(F)cc1)C(=O)N1CCCCCC1)c1ccccc1 | inactive
O=C(CSc1nnc2ccc(-c3ccncc3)nn12)N1CCCCC1 | inactive
CC1Cc2ccccc2N1C(=O)CSc1nnc(-c2ccc(S(=O)(=O)N3CCCCC3)cc2)o1 (centres undefined) | inactive
Cc1ccc(NC(=O)OCc2cncs2)cc1 | inactive
COc1cc(/C=N/O)cc(Br)c1OS(=O)(=O)c1ccc(C)cc1 | 1.58 µM (active)
CNc1nnc(-c2ccco2)s1 | inactive
O=C(Nc1ccc(N2CCN(C(=O)C3CC3)CC2)cc1)c1cccs1 | inactive
CC(C)(C)NC(=O)c1ccc(Cn2cc(C(F)(F)F)ccc2=O)cc1 | inactive
O=C(Cn1cc(C(F)(F)F)ccc1=O)N/N=C/c1ccc(Cl)cc1Cl | inactive
COc1cc(/C=N/N=C(\N)c2nonc2N)cc(OC)c1OC | inactive
COc1ccc(/C=C(/CC(=O)Nc2ccc(C)cc2)c2nc3ccccc3s2)cc1 | inactive
Brc1ccc2ncnc(NCc3cccnc3)c2c1 | inactive
Cc1ccc(-n2c(O)c(C=Nc3ccc(S(=O)(=O)Nc4ncccn4)cc3)c3ccccc3c2=O)cc1C | inactive
COc1ccc(NC(=O)c2cccc(NC(=O)c3ccco3)c2)c(OC)c1 | inactive
CC(CNc1ccc([N+](=O)[O-])c2cccnc12)Nc1c([N+](=O)[O-])cc(C(F)(F)F)cc1[N+](=O)[O-] (centres undefined) | inactive
CC/C=C\C/C=C\C/C=C\C/C=C\C/C=C\C/C=C\CCC(=O)NCCc1ccc(O)c(O)c1 | inactive
CC(C)(C)c1nc(NCC2CCCO2)c2nnn(Cc3ccccc3)c2n1 (centres undefined) | inactive
Cc1csc(NC(=S)Nc2cccc(Cl)c2)n1 | inactive
CCOc1ccc(CCNC(=O)C2=C(C)C(=O)OC23CCC(C)CC3)cc1OCC (centres undefined) | inactive
N/C(=N\OC(=O)c1ccc2c(c1)OCO2)c1ccc(Br)cc1 | inactive
Cc1nn(-c2ccccc2)c2c1C(c1cccc([N+](=O)[O-])c1)N(c1ccccc1)C(=O)N2 (centres undefined) | inactive

Structure (SMILES) | Potency
C=CCN1C2CCCC1CC(NC(=S)Nc1cccc(OC)c1)C2 (centres undefined) | inactive
C=CCn1c(CCNC(=O)c2ccccc2F)nnc1SCC(=O)Nc1ccc(OC)cc1 | inactive
CCOc1ccc(S(=O)(=O)Nc2nc3cc(OC)ccc3s2)cc1 | inactive
Cc1ccccc1C1CC(c2cccs2)=NN1S(C)(=O)=O (centres undefined) | inactive
CC(C)Nc1ncnc2c1nnn2Cc1ccccc1 | 12.6 µM (active)
CN(C)c1nccc(NCc2ccccc2)c1C#N | inactive
O=[N+]([O-])c1ccccc1/C=N/n1c(COc2ccccc2)n[nH]c1=S | 15.8 µM (active)
N#C/C=C(/c1ccc(F)cc1)N1CCOCC1 | inactive
C#CCNc1nc(C(C)C)nc2c1nnn2Cc1ccccc1F | 11.2 µM (active)
Cc1cccc(CNc2cc(-c3ccccc3Cl)ncn2)c1 | inactive
O=C(Nc1ccn(Cc2ccccc2)n1)c1cccc(F)c1 | inactive
O=C(N/N=C\c1ccc(Br)cc1)c1ccc(Cn2cccn2)o1 | inactive
Cc1ccc(NC(=S)N(CCCN2CCCC2)Cc2cccn2Cc2ccc(Cl)cc2)cc1 | inactive
CN(C(=O)CC(NC(=O)c1ccccc1)(c1ccccc1)c1ccccc1)c1ccccc1 | inactive
Cc1ccc2nc(-c3ccccn3)cc(C(=O)Nc3ccc4c(c3)OCO4)c2c1 | inactive
C/C(N)=C(/C#N)C(=O)COC(=O)c1cc(-c2ccccc2)nc2ccc(Br)cc12 | inactive
S=C(NC1CCCCC1)NN1CCOCC1 | inactive
COc1cc2c(cc1OC)CC1(CCCCC1)N=C2 | inactive
O=C(NC1CCCCC1)C1c2ccccc2C(=O)N1Cc1ccco1 (centres undefined) | inactive
COc1ccc(CCN(C(=O)COc2ccccc2)c2nc(-c3ccccc3)cs2)cc1OC | inactive
COCCNC(=O)C(OC(=O)c1cccs1)c1ccc(F)cc1 (centres undefined) | inactive
C/C(=N/OC(=O)c1cccc(C(F)(F)F)c1)c1cnccn1 | inactive

Structure (SMILES) | Potency
O=C(c1ccccc1Cl)N(Cc1ccccc1F)N1C(=O)CCCC1=O | inactive
C/C(=N\NC(=S)NC1CCCCC1)c1ccc(C)o1 | 12.6 µM (active)
O=C(N/N=C/c1cc2c(cc1Br)OCO2)C1COc2ccccc2O1 (centres undefined) | 25.1 µM (active)
Cc1ccccc1CCN(CC(=O)NC1CCCCC1)C(=O)c1csnn1 | inactive
O=C1N=C(N2CCCC2)S/C1=C\c1cccc(Br)c1 | 25.1 µM (active)
COc1ccc(C(=S)Nc2ccccc2)cc1 | inactive
Cc1ccnc(N2C(=O)c3ccccc3C2Nc2ccc3c(c2)OCCO3)c1 (centres undefined) | inactive
O=C(O)C1CC=CCC1C(=O)Nc1ccccc1C(=O)N1CCN(c2ccccc2)CC1 (centres undefined) | inactive
Cc1ccc(CSCC(N)C(=O)O)cc1 (centres undefined) | 31.6 µM (active)
COc1cc(C(=S)NCc2ccccc2)cc(Br)c1O | 1.78 µM (active)
Cc1cc(C)cc(N)c1 | 25.1 µM (active)
Cc1ccc(S(=O)(=O)N2CCC(C(=O)N[C@@H](C)C(=O)NCc3ccco3)CC2)cc1 | inactive
O=C(NC(=O)N1CCOCC1)c1ccccc1 | inactive
CC(Nc1ccccc1)c1cccnc1 (centres undefined) | inactive
CC(C)C(=O)Nc1cccc(NC(=O)c2ccc([N+](=O)[O-])cc2Cl)c1 | inactive
Cc1ccc(-n2nc3cc(Cl)c(NC(=O)c4ccco4)cc3n2)cc1 | inactive
O=[N+]([O-])c1cccc(-c2nnc3c4ccccc4c4ccccc4n23)c1 | inactive
COc1ccc(C2C(C(=O)N3CCN(c4ccc(OC)cc4)CC3)c3ccccc3C(=O)N2C)cc1 (centres undefined) | inactive
CCC(C)NC(=O)CN(C1CCCCC1)S(C)(=O)=O (centres undefined) | inactive
CCOc1ccc(N(CC(=O)OC)S(=O)(=O)c2c(C)noc2C)cc1 | inactive
S=c1[nH]nc(-c2ccncc2)n1/N=C/c1ccccc1Cl | inactive
COC(=O)NNC1=CC(=O)CC(C)(C)C1 | inactive

Structure (SMILES) | Potency
O=C(Nc1ccc(Cl)cc1)c1ccsn1 | inactive
O=C(N1CCCCC1)N1CCN(C(=O)N2CCCCC2)CC1 | inactive
Nc1nc(O)c(CC(=O)O)s1 | inactive
O=S(=O)(Cc1ccccc1)c1nc2ccccc2n1Cc1ccccn1 | inactive
CCOC(=O)c1ccc(N2C(=O)CC(N3CCN(C(=O)c4ccccc4)CC3)C2=O)cc1 (centres undefined) | 3.55 µM (active)
Cc1nn(Cc2ccc(F)cc2)c(C)c1NC(=O)c1cccnc1Cl | inactive
O=C(c1ccc(CN2CCOCC2)cc1)N1CCN(c2ccccc2F)CC1 | inactive
CNCC(O)CN1CCN(c2ccccc2OC)CC1 (centres undefined) | inactive
COc1ccc(/C=N/NC(=O)c2ccc(Cl)cc2)cc1COC(C)=O | inactive
O=C(COC(=O)CNC(=O)c1ccccc1F)NCC(F)(F)F | inactive
Cc1ccc(N2C(=O)C3CC3C2=O)cc1 (centres undefined) | inactive
C/C(=C\C(=O)c1ccc(Br)cc1)N1CCCCC1 | 25.1 µM (active)
CCc1nnc(NC(=O)Cc2cccs2)s1 | inactive
CSc1c(SCc2ccccc2)cnn(Cc2ccccc2)c1=O | 11.2 µM (active)
CS(=O)(=O)N(CC(=O)NCc1ccco1)c1ccc2c(c1)OCO2 | inactive
COc1ccc(CN2CCC(c3nc4ccc(Cl)cc4[nH]3)CC2)cc1 | inactive
O=S(=O)(Cc1noc(-c2ccc(OC(F)(F)F)cc2)n1)c1ccc(F)cc1 | inactive
N#Cc1c(N)nc2c(c1N)CC(C(F)(F)F)O2 (centres undefined) | inactive
COC(=O)c1ccc(NC(=O)CSc2nnc(Cc3cccn3C)n2-c2ccc(F)cc2)cc1 | 22.4 µM (active)
COc1ccc(/C=N/NC(=O)Cn2cc(C(F)(F)F)ccc2=O)cc1 | inactive
NC(=O)C1=C[C@H](c2csc3ccccc23)C[C@H](OCc2ccc(CO)cc2)O1 | 8.91 µM (active)
COc1ccc(OC)c(C(=O)c2coc3ccc(O)c(CN4CCOCC4)c23)c1 | inactive

Structure (SMILES) | Potency
N#C/C(=C1/CCCN1)c1ccccn1 | inactive
Cc1ccccc1CC1(CO)CCCN(Cc2ccc3c(c2)OCCO3)C1 (centres undefined) | inactive
Cn1cnc(C(F)(F)F)c1-c1ccc([N+](=O)[O-])cc1 | inactive
O=[N+]([O-])c1cc(S(=O)(=O)Nc2cccc(Cl)c2)ccc1N=Nc1c(O)[nH]c2ccccc12 | inactive
CCOc1ccc(NCCC(=O)c2ccc3c(c2)OCO3)cc1 | 0.631 µM (active)
Cc1ccc(Cn2nnc3c(=O)n(CC(=O)N4CCCCC4)cnc32)cc1 | inactive
O=c1cnnc(Nc2ccccc2F)[nH]1 | inactive
COc1ccc(NC(=O)CSc2ncnc3[nH]ncc23)cc1 | 11.2 µM (active)
Cc1ccc(S(=O)(=O)N(C)CC(=O)OCC(=O)N2CC(=O)Nc3ccccc32)cc1 | inactive
COc1cc(C(=O)N2CCOCC2)cc(OC)c1OC | inactive
COc1cccc(-n2c(=S)[nH]c3c(oc4ccccc43)c2=O)c1 | inactive
Cc1ccc2[nH]c(C)c(CCNC(=O)NC3CCCCC3)c2c1 | inactive
Cc1ccc(CCCOC(=O)C[N+]2(C)CCCCC2)cc1 | inactive
CCN(C(=O)COC(=O)c1cc(S(=O)(=O)N2CCc3ccccc32)ccc1OC)C1CCS(=O)(=O)C1 (centres undefined) | inactive
CCc1c(C)sc(NC(=O)OC)c1C(=O)N1CCOCC1 | inactive
CC/C(=N\NC(=S)NC(C)C)c1ccc(OC(F)F)cc1 | inactive
CCC(C)NC(=O)/C=C/c1ccc(S(=O)(=O)NCc2ccco2)cc1 (centres undefined) | 17.8 µM (active)
CCOC(=O)/C(C#N)=C/c1ccc(N2CCN(Cc3ccccc3)CC2)cc1 | inactive
N#C/C(=C\c1ccc(-c2cccc([N+](=O)[O-])c2)o1)C(=O)NCCN1CCOCC1 | 25.1 µM (active)
COc1ccc(OCC(=O)OCC(=O)Nc2ccc(S(=O)(=O)N3CCCCC3)cc2)cc1 | 10 µM (active)
OCC1(CCc2ccccc2)CCN(Cc2ccc3nsnc3c2)CC1 | 8.91 µM (active)
